Bioassay records: PubChem, several laboratories
Sampled rows, rich in hits. Any-hit rate of the full collection: about 2.4%.
HSF1 inh: HSF1 inhibition; AID 2098; 300,000 tested, 0.77% active; NIH3T3-HGL HSE-luciferase, MG132-induced, luminescence 8 h; active compounds read low; activity change, negative = inhibition, % at 7.5 µM (by protocol);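 active = more than half of replicate wells show activity change below -50%, luminescence cut by over half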;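 also: luciferase reports HSF-1 transcriptional activity via heat shock element; 0% = median of DMSO wells and -100% = zero luminescence signal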
PPC-1+TRAIL kill: compounds killing PPC-1 cancer cells with TRAIL present (potentiator screen, no TRAIL-free arm); AID 1443; 220,000 tested, 0.41% active; PPC-1 cells + TRAIL, ATPLite viability luminescence; cell killing (% activity), % at 4 µM or 5 µM;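 active = cell killing above 50% in the first pass at 4 µM, then a duplicate retest at 5 µM averaging 50% or more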;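 also: plate controls were cells with TRAIL plus DMSO for no effect and medium-only wells lacking cells for full effect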
HSP90 inh: blocks HSP90-mediated luciferase refolding in reticulocyte lysate; inhibition, % at 5.6 µM; 290,000 tested, 0.91% active; AID 1789; Rabbit reticulocyte lysate, luciferase refolding luminescence, 3 h;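 active = inhibition above the screen-wide mean plus 3 SD, computed separately per campaign, cut at about 16% in these data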;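 also: 0% = DMSO wells and 100% = 60 µM geldanamycin wells; inhibitors lower the luminescence because luciferase stays unfolded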
STAT3 inh: reduces IL-6 driven STAT3 reporter signal | U3A cells, IL-6 STAT3-luciferase reporter, luminescence; host cell line lacks STAT1 | inhibition, % at 5.5 µM | 190,000 tested, 0.89% active | AID 862;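 active = inhibition above the mean inhibition across all screened compounds plus 3 SD, cut at about 44% in these data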;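 also: 0% = DMSO only wells and 100% = 100 µM nifuroxazide control wells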
STAT1 blocker: reduces IFN-gamma driven STAT1 reporter signal; NIH 3T3 STAT1-luciferase reporter, luminescence; inhibition, % at 5.5 µM; 200,000 tested, 0.35% active; AID 920;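 active = inhibition above a set limit, the mean inhibition across all tested compounds plus 3 SD, cut at about 34% in these data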;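 also: 0% = IFN-gamma with DMSO and 100% = IFN-gamma with 300 µM nifuroxazide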
C8 TRAIL sens: sensitizes caspase-8 expressing cells to TRAIL. inhibition (viability loss, TRAIL sensitization), % at 10 µM. AID 624354. NB7+C8 cells + TRAIL, ATPlite viability luminescence. 360,000 tested, 1% active;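 active = compounds causing at least 50% loss of cell viability in the single-dose screen, relative to plate controls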
Starred values were filed as active, the others as inactive; ? = inconclusive; nt = no result given.

SMILES	HSF1 inh	PPC-1+TRAIL kill	HSP90 inh	STAT3 inh	STAT1 blocker	C8 TRAIL sens
COc1ccc(C2NN=C(c3ccc(C)cc3)S2)cc1 (centres undefined)	16	nt	-5	nt	nt	50*
COCC(C)n1c(C)cc(C(=O)COC(=O)c2nn(C)c(=O)c3ccccc23)c1C (centres undefined)	nt	nt	nt	nt	nt	18
O=C(NCCN1CCOCC1)c1cc(Cl)ccc1Cl	-7	nt	8	nt	nt	5
CCN(CC)CCn1c(=S)[nH]c2cc(C(=O)NCCc3ccc(OC)c(OC)c3)ccc2c1=O	nt	nt	nt	nt	nt	-9
COc1cccc(N(C(=O)c2cccs2)c2nc3ccccc3s2)c1	-67*	-7	-1	4	-2	8
Cc1ccc(C(=O)Nc2sc(C)c(-c3ccccc3)c2C(N)=O)cc1[N+](=O)[O-]	-81*	3	6	32	-2	27
CN(C)c1ccc(N=Cc2nc(-c3ccccc3)oc2OC(=O)c2cccc(Cl)c2)cc1	11	28	0	10	-32	-1
O=[N+]([O-])c1cccc(-c2nnc(-c3ccccc3)o2)c1	-78*	2	-2	6	-60	4
CN(C)c1ccc(C(=O)/C=C/c2ccco2)cc1	18	6	7	32	-76	54*
COc1cc(/C=C/c2cccc[n+]2C)ccc1OCC(=O)Nc1ccccc1C	-1	nt	-2	nt	nt	-14
N/C(=N\OC(=O)c1ccc(=O)n(Cc2ccccc2)c1)c1ccccn1	4	5	-1	-4	-12	-8
CCOC(=O)C1(C)CCN1C(=O)c1ccccc1 (centres undefined)	nt	nt	nt	nt	nt	-8
CCOC(=O)Cn1c(COc2ccccc2OC)[n+](C)c2ccccc21	-84*	nt	nt	nt	nt	9
Cc1ccc(C)c(NC(=S)NC(NC(=O)N(C)C)C(Cl)(Cl)Cl)c1 (centres undefined)	nt	16	4	-2	1	-7
COc1cccc(CNC(=O)c2cccc(NC(=O)C3=C(C)OCCS3)c2)c1	4	nt	3	nt	nt	5
CC1(C)Cc2nc3oc4c(=O)n(CC(=O)Nc5ccccc5)cnc4c3cc2CO1	5	23	4	6	-2	-13
COc1ncnc2c1ncn2CCCN(CCCc1ccccc1)CCCn1cnc2c(OC)ncnc21	nt	nt	nt	nt	nt	-3
O=C(CNC(=S)N(CCCN1CCOCC1)Cc1cccs1)NCc1ccccc1Cl	-71*	nt	0	nt	nt	-21
C#CCSc1nnc(CSc2nc3ccccc3s2)n1-c1ccccc1	2	14	6	2	15	86*
O=C(Nc1ccc(S(=O)(=O)NC2=NCCCCC2)cc1)c1cccc(OC(F)F)c1	nt	nt	nt	nt	nt	5
O=Cc1ccc(O)c2ncccc12	?	12	6	nt	nt	56*
CCCC1NC(=O)c2cc3ccccc3cc2-n2c1nc1cc(Cl)ccc1c2=O (centres undefined)	nt	nt	nt	nt	nt	18
CC1(C)Cc2c(C#N)c(SCCO)nc(N3CCOCC3)c2CO1	-6	nt	-4	nt	nt	-15
Nn1cnnc1N/N=C/c1cc(Br)cc(Br)c1O	34	-9	68*	5	-8	0
O=c1[nH]c(N/N=C\c2ccc3c(c2)OCO3)nc2ccccc12	28	44	0	35	-45	52*
SMILES	HSF1 inh	PPC-1+TRAIL kill	HSP90 inh	STAT3 inh	STAT1 blocker	C8 TRAIL sens
O=C1C=C(Nc2ccccc2)c2ccccc2C1=O	47	2	17*	-25	0	34
CCOC(=O)N1CCN(c2nc(C)c3c(n2)CCCC3=O)CC1	-70*	8	-4	12	-8	-5
COc1ccccc1-c1cc2nc(-c3ccccc3)cc(N3CCN(C(=O)c4ccoc4)CC3)n2n1	nt	nt	nt	nt	nt	74*
CC1CCCN(C(=O)CSc2nnc(-c3ccc(O)cc3)o2)C1 (centres undefined)	-57*	nt	-3	nt	nt	17
CC1(C(=O)NS(=O)(=O)c2cccs2)CCN1C(=O)CC1CCCC1 (centres undefined)	nt	nt	nt	nt	nt	-6
CCCc1c(-c2ccc(F)cc2F)ncn1Cc1ccccc1OC	nt	nt	nt	nt	nt	18
COc1ccc(-c2nc(N/N=C(\C)c3ccc(O)cc3)c3ccccc3n2)cc1	13	44	3	nt	nt	59*
O=C(N/N=C/c1cc(Br)ccc1O)C(c1ccncc1)N1CCOCC1 (centres undefined)	5	19	-4	5	-2	53*
O=C1c2ccccc2C(Nc2ccc(F)c(Cl)c2)N1c1ccccn1 (centres undefined)	9	20	-2	12	-8	-2
CCCCNC(=O)CNC(=S)N(Cc1ccccc1)Cc1cccs1	-71*	-3	-2	11	18	13
N=c1n(CC(=O)c2ccc(Br)s2)c2ccccc2n1Cc1ccccc1	16	3	4	nt	nt	56*
O=C(O)COc1ccccc1/C=N/NC(=O)c1ccc2c(c1)OCCO2	-60*	nt	1	nt	nt	28
c1ccc(Cn2c(-c3ccco3)nc3nc4ccccc4nc32)cc1	56	10	-1	3	-58	5
COc1ccc2nc(COC(=O)c3cccc([N+](=O)[O-])c3)c(C(C)=O)[n+]([O-])c2c1	-7	-4	3	nt	nt	-1
CNC(=S)N(CCc1c(C)[nH]c2ccc(C)cc12)Cc1cc(OC)c(OC)c(OC)c1	-66*	0	2	4	-3	1
COC(=O)c1ccc(N=NNc2cccc(Br)c2)cc1	nt	4	10	-19	-58	4
Cc1cccc(/C=N/NC(=O)CN2CCCCCCC2)c1	-76*	-13	-6	-10	2	2
CCOc1ccc(-n2nc3cc(C)c(N)cc3n2)cc1	4	nt	11	nt	nt	59*
COc1ccc(S(=O)(=O)Nc2cccc(S(=O)(=O)N(C)C)c2)cc1[N+](=O)[O-]	nt	nt	nt	nt	nt	-8
N#CCCCC#Cc1ccc2c(c1)COc1c3ccccc3nn1-2	-64*	nt	nt	nt	nt	77*
CC(NC1=CC(=O)c2cccnc2C1=O)C(O)c1ccccc1 (centres undefined)	nt	nt	nt	nt	nt	83*
COc1cc(C(=O)NC2CCN(Cc3nnnn3Cc3cccs3)CC2)cc(OC)c1OC	-68*	22	1	2	9	-13
CC(=O)Nc1ccc(Cc2ccncc2)cc1	-69*	-3	1	1	-3	-1
CCN1C(=O)c2ccccc2S(=O)c2ccc(C(=O)N3CCCC3)cc21 (centres undefined)	-85*	2	-5	0	4	20
C/C(=N\Nc1nc(C)cc(-c2ccccc2)n1)c1cccc(N)c1	12	nt	-3	nt	nt	51*
CCN1CCN(c2cc(C)c3cc(NC(=S)N4CCCC(C)C4)ccc3n2)CC1 (centres undefined)	-79*	-5	31*	41	6	21
COc1ccc(C(=O)Nc2cc(C)c(NC(=O)c3ccccn3)cn2)cc1	7	nt	1	nt	nt	69*
O=C(Nc1ccc(F)cc1)C(c1cccc(F)c1)N1CCN(Cc2c(F)cccc2Cl)CC1 (centres undefined)	nt	nt	nt	nt	nt	-4
